Screening results as filed in PubChem.
In the library only some 19% were active in any assay of this set; here they are far more common.
Cycloheximide cs: counter-screen hit for Shiga toxin inhibitors, cycloheximide | AID 2314 | max response, % | actives 12% (n = 300,000) | cell reporter, cycloheximide protein synthesis inhibition counterscreen; in the data active = max response mostly above about 13%, no sharp cut-off; inactive = mostly below about 14%; also: read at 38.3 µM for the half of the compounds with a filed dose; 0% is about no effect
Pf growth 48h: inhibits P. falciparum growth in the first generation, 48 h; P. falciparum luciferase growth in erythrocytes, 48 h; Potency, µM (highest dose often 28.7 µM), without a hit: top-dose activity change, negative = inhibition, hits mostly inhibitors; actives 5.9% (n = 310,000); also: potency is read from the fitted curve at half-maximal effect; % is scaled to controls: 0 for no effect and ±100 for the full control effect
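Growth was read as firefly luciferase luminescence after a 48 h, 37 C, 5% CO2 exposure of compounds to reporter-bearing P. falciparum cultures (0.1% parasitemia, 2% hematocrit final) in Albumax-supplemented RPMI 1640.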
AMA1-RON2 inh: AMA1-RON2 (P. falciparum) interaction inhibition; actives 0.2% (n = 360,000); AID 720542; AlphaScreen AMA1-biotinylated RON2 peptide binding; Potency, µM (titrated, usually from 58.2 µM), inactives show at the highest dose activity change, negative = inhibition, actives largely listed as inhibitors;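 also: potency is read from the fitted curve at half-maximal effect; 0% = vehicle wells and -100% = peptide control; nearly all actives have a fitted effect of over 45% in size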
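AMA1 (3D7) with his tag at 25 nM final met compounds first, then biotinylated RON2 peptide at 25 nM; detection used donor plus acceptor beads, 10 µg/mL apiece, read by AlphaScreen after 30 min at room temperature.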
Pf growth 96h: inhibits malaria parasite growth, 96 h | P. falciparum luciferase reporter growth, 96 h | actives 6.9% (n = 320,000) | AID 504834 | Potency, µM (series often up to 28.7 µM), for the others: top-dose activity change, negative = inhibition, actives largely listed as inhibitors; also: potency is read from the fitted curve at half-maximal effect; % is scaled to controls: 0 for no effect and ±100 for the full control effect
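Delayed-death screen, second-generation endpoint: infected erythrocytes, 2% hematocrit, 0.05% parasitemia final; 96 hours at 37 C, 5% CO2; luciferase detection reagent; luminescence decrease equals reduced growth.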
Shiga toxin inh: inhibitors of Shiga toxin in Vero cells; inhibition, % at 38.7 µM; Vero cells, Shiga toxin protein synthesis inhibition reporter; AID 2315; actives 9.2% (n = 290,000); in the data active = inhibition mostly above about 28%, no sharp cut-off; inactive = mostly below about 43%; also: 0% is about no effect
SARS PLpro yeast: SARS-CoV PLP inhibition in yeast; S. cerevisiae expressing SARS-CoV PLpro, growth rescue; Potency, µM (series often up to 32.9 µM), inactives show at the highest dose activity, positive = growth rescue, actives largely listed as activators; actives 0.19% (n = 330,000); AID 485353; calls by dose curve; also: potency is read from the fitted curve at half-maximal effect; 0% is about no effect; nearly all actives have a fitted effect of over 55% in size
* = called active by the depositor; ? = inconclusive; · = no result shown; + = active, no number; [ ] = remark or other dose. Unless noted, calls follow the shape of the dose curve; as a rule, active = well fitted curve in the direction sought with a large enough effect; inconclusive = small, poorly fitted or top-dose-only effect, or another doubt; inactive = no such curve, though single readings can be large; an effect the other way counts as inactive or inconclusive.

SMILES	Cycloheximide cs	Pf growth 48h	AMA1-RON2 inh	Pf growth 96h	Shiga toxin inh	SARS PLpro yeast
CCOc1ccccc1CN1CCNC(=O)C1CC(=O)NCCCn1cccn1 (stereo not drawn)	-0.9	-10.1%	28.5%	11.7µM*	-4.8	0.8%
Cc1cc(/C([O-])=C(/C(=S)Nc2ccc(F)cc2)[n+]2ccccc2)c(C)n1Cc1ccccc1Cl	9.5	?	15.8%	9.28µM*	-5.2	-4.9%
Cn1ncc(Cl)c1C(=O)Nc1nc2ccc(Cl)cc2s1	66.1*	136.6%	13.9%	8.1%	56.5*	-7.4%
CS(=O)(=O)N1CCC(C(=O)Nc2cccc(Cl)c2Cl)CC1	-3.8	2.2%	8.4%	?	-2.6	-3.6%
COc1ccccc1N1CCN(CC(=O)Nc2nc(C)c(C(=O)N(C)C)s2)CC1	-2.6	-26.5%	34.3%	14.7µM*	1.8	-3.9%
CCCCC1=CC2=CC(=O)C(C)(OC(=O)CC)C(=O)C2=CN1c1ccccc1 (stereo not drawn)	-2.1	10.4µM*	-3.4%	13.1µM*	0.9	0.0%
c1ccc(COc2ccc(OCCOCCn3cncn3)cc2)cc1	56.9*	121.3%	-9.6%	·	79.5*	-5.6%
Cc1c(C(=O)OC2CCCC2)[nH]c2c1C(=O)CC(c1ccco1)C2 (stereo not drawn)	0.8	7.38µM*	-22.5%	?	-1.4	2.0%
CC(=O)c1sc(-c2ccccc2)nc1C	34.9*	20.0%[5.75 µM]	0.0%	-153.0%[5.75 µM]	43.5	0.6%
O=C(Nc1ccc(N2CCOCC2)cc1)c1cccc(-n2cnnc2)c1	11.5	31.0%	-12.2%	?	-7.2	?
O=C(O)CSCC(=O)Nc1ccccc1	·	·	3.2%	·	·	·
Cn1c2ccccc2c(=O)c2cc(C#Cc3ccc(N)cc3)ccc21	40.9*	55.5%	-6.4%	?	38.6*	-16.5%
Cc1cc(C)n(-c2ccc(C(=O)N3CCN(S(=O)(=O)c4ccc(Br)cc4Cl)CC3)cc2)n1	·	·	-14.8%	·	·	·
COc1ccc(N/N=C(\C#N)C(=N)N2CCCCC2)cc1	42.8*	92.9%	0.4%	17.1%	68.1*	-0.8%
COc1ccc(C(=O)N/N=C/c2sc(=O)n(Cc3cccc(C(=O)O)c3)c2Cl)cc1	-0.9	-10.9%	25.0%	-16.6%	13.5	1.8%
Nc1ccn([C@@H]2O[C@H](C(=O)N[C@H]3c4ccccc4C[C@H]3O)[C@@H](O)[C@H]2O)c(=O)n1	·	·	2.0%	·	·	·
CCCN(CC(=O)Nc1ccccc1C)C(=O)/C=C/c1ccc(S(=O)(=O)N2CCCCCC2)cc1	·	13.1µM*	-12.8%	?	·	-1.4%
CCN(c1ccccc1C(=O)O)S(=O)(=O)c1ccc2[nH]c(=O)[nH]c2c1	-4.7	14.0%	-6.2%	8.7%	3.5	-0.8%
O=C(CN(C(=O)CNC(=O)c1ccco1)c1ccc(Cl)c(Cl)c1)NC1CCCCC1	-1.3	?	-9.7%	?	-2.4	-5.8%
COc1ccc(NC(=O)NCc2ccccn2)c(OC)c1	-1.9	-3.8%	-1.3%	18.8%	-7.8	1.8%
CC(C)(C)c1ccc(/C=C/C(=O)N2CCc3ccccc3C2)cc1	-1.2	0.928µM*	-0.2%	0.738µM*	-7.3	-11.9%
Cc1ccc(S(=O)(=O)NCCCCCC(=O)Nc2nccs2)cc1	-1.5	13.1µM*	-17.7%	5.4%	16.8	6.4%
CCCn1c(SCC(=O)N2CCc3ccccc32)n[nH]c1=O	·	·	8.0%	·	·	-5.0%
CC(=O)Nc1ccc(S(=O)(=O)N2CCN(S(=O)(=O)c3ccccc3)CC2)cc1	-1.7	?	4.1%	?	-3.3	-14.6%
CCCNC(=O)[C@H](Cc1c[nH]c2ccccc12)NC(=O)c1ccccc1Cl	25.4*	-17.8%	-5.3%[2.32 µM]	-16.5%	9.1	26.1%
SMILES	Cycloheximide cs	Pf growth 48h	AMA1-RON2 inh	Pf growth 96h	Shiga toxin inh	SARS PLpro yeast
O=C(Nc1ccc2nc3n(c(=O)c2c1)CCCCC3)c1c(F)ccc([N+](=O)[O-])c1F	92.4*	?	-0.8%	?	89.4*	-2.0%
COc1cc(/C=C2/C(=N)N3C=CSC3=NC2=O)ccc1OCCCOc1cc(C)ccc1C	10.3	76.3%	65.1%	59.4%	-4.5	-3.9%
Cc1ccccc1CNC(=O)CCc1ccccc1	18.4*	25.2%	0.6%	?	34.5	0.2%
O=C1CCCc2c1cc(-c1ccccc1)n2-c1ccc(O)cc1	-1.7	38.3%	-9.2%	26.3%	4.1	23.2%
O=c1cc(-c2ccco2)nc(SCc2cccc(Cl)c2)[nH]1	9.6	-1.3%	-0.9%	?	·	3.4%
O=C(Nc1ccc2nc3n(c(=O)c2c1)CCCCC3)c1ccccn1	35.5*	1.5%	98.5%	-35.2%	59.2*	-38.2%
O=C(NN=C1CCCCCC1)c1ccc(Br)o1	47.5*	28.0%	0.0%	11.8%	86.8*	-10.7%
O=[N+]([O-])c1ccccc1/C=N/n1c(C2CCCCC2)n[nH]c1=S	34.4*	19.5%	21.4%	17.3%	86.9	-49.1%
COCC(=O)Nc1ccc(N(C)C)cc1	12.7	30.3%	14.0%	·	39.1	1.7%
Cc1ccc(NC(=O)C2CCCN(S(=O)(=O)c3c(C)noc3C)C2)c(Br)c1 (stereo not drawn)	-9.3	-4.2%	0.0%	5.86µM*	-6.0	2.9%
O=C(NC(=S)Nc1ccc(Cl)c(C(=O)O)c1)c1cccc(COc2ccccc2)c1	15.4	-9.3%	77.5%	?	24.2	-6.5%
O=C(Nc1ccc(OC(F)F)cc1)c1cc(S(=O)(=O)N2CCOCC2)ccc1F	1.5	-16.5%	9.9%	-19.2%	-7.1	-1.6%
O=C(NCc1ccc(F)cc1)c1cc(C2CCCCN2S(=O)(=O)c2cccc3cccnc23)on1 (stereo not drawn)	·	·	0.3%	·	·	·
O=c1c2ccccc2nc2ccc(NCc3ccco3)nn12	50.7*	96.0%	12.0%	·	56.3*	-11.9%
O=C(COC(=O)c1cccc(F)c1)Nc1ccc2c(c1)OCCO2	·	113.5%	2.7%	133.5%	·	-3.2%
O=C(CSCc1ccc(Cl)cc1)Nc1ccccc1O	13.4	0.0%	-6.8%	153.2%	21.0	-0.3%
Cc1ccccc1OCC(=O)N1CCCc2ccccc21	33.4*	-7.5%	1.0%	-21.2%	+	-0.5%
CC(=O)c1ccc2c(c1)N(CCCN1CCC(CCO)CC1)c1ccccc1S2	·	8.09µM*	-6.5%	?	·	·
COc1ccc(NS(=O)(=O)c2cc(NC(=O)C3=NN(c4ccccc4)C(=O)CC3)ccc2C)cc1	·	·	-9.5%[11.6 µM]	·	·	·
CSC1CCCCC1(O)CSc1nc2c(cc1C#N)CCCC2 (stereo not drawn)	10.3	9.28µM*	2.0%	54.6%	8.8	3.9%
O=C(Nc1ncccc1O)c1ccc(NS(=O)(=O)c2ccc3[nH]c(=O)[nH]c3c2)cc1	·	0.131µM*	0.0%	0.104µM*	·	-2.1%
COc1ccccc1N1CCN(C(=O)c2ccc(Cl)c(S(=O)(=O)NCc3ccco3)c2)CC1	28.4*	?	14.4%	·	66.2	-8.1%
Cc1ccccc1CNS(=O)(=O)c1ccccc1[N+](=O)[O-]	-2.8	33.6%	-2.7%	0.657µM*	-7.2	-0.8%
